Source: PubChem BioAssay (NCI)
About 83,000 compounds went through this panel and 20% of them were active in at least one assay; those are over-represented in the sample as a whole.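 Note: values are percent growth. 100 is the growth of untreated cells, values between 100 and 0 indicate rising inhibition; between -100 and 0 indicates cell death.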 Active and inactive are the calls of the source. Rule for the calls: active = growth percent below 10; inactive = the rest.

Each compound was assayed on HL-60(TB) leukemia (assay: NCI-60 one-dose screen, 48 h (100 = growth as untreated, 0 = no growth, -100 = all killed)). Conditions: 10 µM unless noted.
For `NCCN1CCN(c2nc(-c3ccccc3)nc3nc(-c4ccccc4)oc23)CC1`, the growth was -5.94% (active). For `CCNCc1c(-c2cccc(OC(F)(F)F)c2)[nH]c2ccc(N3CCCC3)cc2c1=O`, the growth was -8.31% (active). For `CCCCCCCCCCCC(=O)NC(C)(C)C(=O)N1CCCC1C(=O)NC(C)(C)C(=O)NC(C)(C)C(=O)N1CCCC1C(=O)NC(C)(C)C(=O)NC(C)(C)C(=O)N1CCCC1C(=O)NC(C)C(=O)NCCC(=O)NC(C)C(=O)NC(C)(C)C(=O)NC(C)(C)C(=O)NC(C)(C)C(=O)NCCC(=O)NC(C)(C)C(=O)NC(C)(C)C(=O)NC(C)(C)C(=O)NC(C)C(=O)NCCC(=O)O` (stereo unspecified), the growth was -66.3% (active). With `O=C(Nc1ccc2c(ccn2Cc2ccccn2)c1)c1cnccn1` the growth was 131% (inactive). `Cc1nc(-c2cc3ccccc3c(N3CCN(C)CC3)n2)cs1` was tested, and the growth was 97.2% (inactive). For `CNC(=O)c1cc(Oc2ccc3nc(NC(=O)c4cc(C)cc(C)c4)sc3c2)ccn1`, the growth was 70.4% (inactive). With `FC(F)(F)c1cc(Br)cc(-c2cc(-c3ccc4c(c3)OCCO4)[nH]n2)c1` the growth was 6.8% (active). With `COc1cc(NC(=O)Nc2cccc(-c3cc(=O)c4c(OC)c(OC)c(OC)cc4o3)c2)cc(OC)c1OC` the growth was 45% (inactive). In the case of `Oc1ccc(CSc2nnc(-c3ccc(Cl)cc3)n2-c2ccccc2)c2cccnc12`, the growth is reported as 23.6% (inactive). With `O=C1/C(=C/C=C/c2ccco2)SC(=S)N1C1CCCCC1` the growth was 69.4% (inactive). For `Nc1ccc(-c2nnc(SCc3ccc(O)c4ncccc34)n2-c2ccccc2)cc1`, the growth was 11.5% (inactive).
